Experimental data published in PubChem BioAssay (NCI).
The panel holds about 79,000 compounds, 15% with a hit somewhere; the sample as a whole holds those more often. Unmarked numbers belong to inactive results. Activity calls are given as the source filed them. Cut-off read from the data, not from the text of the source: active = growth inhibition above about 70%; inactive = the rest.

Assays:
[1] = NCI Yeast Anticancer Drug Screen. Data for the rad50 strain (AID 155);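 note: 0% = growth of vehicle-only cultures of the same strain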; details: S. cerevisiae rad50 strain growth inhibition; at 50.0 µM; hits give high values
In short: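 DNA repair mutant yeast, compound exposure, growth read-out; inhibition is taken relative to vehicle.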

[2] = NCI Yeast Anticancer Drug Screen. Data for the mec2-1 strain (AID 157); details: S. cerevisiae mec2-1 strain, at 50.0 µM, hits give high values
In short: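 mec2-1 yeast strain, carrying an alteration in DNA damage repair or cell cycle control, was exposed to compounds; growth inhibition was measured relative to vehicle-treated controls.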

[3] = NCI Yeast Anticancer Drug Screen. Data for the sgs1 mgt1 strain (AID 161);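 note: 0% = growth of cultures given vehicle only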; details: S. cerevisiae sgs1 mgt1 strain, at 50.0 µM, hits give high values
In short: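 Yeast cells carrying a defined DNA-repair defect were exposed to test compounds. Growth inhibition was measured relative to vehicle-treated controls.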

[4] = NCI Yeast Anticancer Drug Screen. Data for the cln2 rad14 strain (AID 165);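 note: 0% = growth equal to vehicle treated cultures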; details: S. cerevisiae cln2 rad14 strain, at 50.0 µM, hits give high values
In short: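 Yeast carrying cln2 and rad14 alterations (cell cycle control and DNA damage repair) were exposed to compounds. Growth inhibition was measured against vehicle-treated controls.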

[5] = NCI Yeast Anticancer Drug Screen. Data for the bub3 strain (AID 167); details: S. cerevisiae bub3 mutant strain, at 50.0 µM, hits give high values
In short: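 In this screen, a yeast mutant lacking normal mitotic checkpoint function is challenged with compound. Relative growth versus vehicle gives the inhibition value.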

[6] = NCI Yeast Anticancer Drug Screen. Data for the mlh1 rad18 strain (AID 175); details: S. cerevisiae mlh1 rad18 strain growth inhibition; at 50.0 µM; hits give high values
In short: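 Growth inhibition of the yeast strain was measured after compound exposure and expressed relative to vehicle-treated controls. The strain carries defined defects in DNA damage repair.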

Compound | growth inhibition [1] | growth inhibition [2] | growth inhibition [3] | growth inhibition [4] | growth inhibition [5] | growth inhibition [6]
O=C1CCCC2=C1CC1=C(CCCC1=O)N2c1ccccc1C(=O)O | -25.2% | -20.8% | -23.8% | -5% | -21.9% | -36.3%
CC(O)C(C)[N+](=O)[O-] (stereo unspecified) | 9.4% | 0.5% | -2.8% | 11.6% | 5.7% | -1.05%
Cc1cc([N+](=O)[O-])cnc1Cl | -14.1% | -22.2% | -11.6% | -15.9% | 12% | -16.8%
Cn1nc(NC(=O)c2cc(N)nn2C)cc1C(=O)Nc1ccc2cc(S(=O)(=O)O)cc(S(=O)(=O)O)c2c1 | -14.1% | -16.7% | -10.3% | 7.65% | 13.7% | -3%
C[Si](C)(C)C#C[I+]c1ccccc1 | -27.6% | -24.4% | 12.7% | 5.65% | 8.95% | -8.85%
CN1C/C(=C\c2ccccc2)C2=NN(C(N)=S)[C@H](c3ccccc3)[C@@H]2C1 | 3.5% | -18.1% | -5.85% | 10.9% | -19.8% | -16.9%
COCCNc1cncc(C(N)=O)c1 | 15% | 6.9% | 9.15% | -19.2% | 2.45% | 10.9%
CCOC(=O)C(C(=O)OCC)c1cnc2ccccc2c1Cl | -0.7% | -9.45% | 6.55% | -40.5% | -4.5% | 2.85%
CCOC(=O)N1C/C(=C\c2ccccc2)C(=O)/C(=C/c2ccccc2)C1 | -6.85% | 0.6% | -12.3% | 19.6% | 9.15% | 72.2% (active)
C=CC1CC[N-]CC1.[Cl][Cu][Cl] | 6.4% | -1.9% | 2.75% | -7.6% | -14.6% | 6.35%
Cc1cc(Cl)ccc1N=C1NC(=O)C(CC(=O)Nc2ccc(Cl)cc2Cl)S1 (stereo unspecified) | 14.8% | 13.1% | -2.35% | -46.4% | -4.3% | 19.8%
Cc1cc(C)c(NC(=O)c2cc(C(=O)O)c(C(=O)Nc3c(C)cc(C)cc3C)cc2C(=O)O)c(C)c1 | 8.7% | 2.5% | -15.6% | -7.1% | 2.5% | -1.55%
CCOC(=O)C(NCc1cccc(C(F)(F)F)c1)(NC(=O)c1ccccc1)C(F)(F)F (stereo unspecified) | 12.2% | -0.95% | -1.95% | 17.9% | 8.4% | 25%
OCC(O)C(O)C(O)C(O)C(O)[C@@H](O)c1nc2ccccc2[nH]1 (stereo partly specified) | -9.2% | -5.4% | -12.3% | -16.9% | 50.1% | 6.6%
CC(=O)OC1CCC2C(C)(CCC3C2(C)CCC2(C)C4CC(C)(C)CCC4(C)CCC32C)C1C (stereo unspecified) | -15.1% | -6.25% | -11.8% | -38.1% | -0.05% | -11.8%
C/C(=N\Nc1ccc([N+](=O)[O-])cn1)c1ccccn1 | 31.2% | -10.2% | 25.4% | 5.6% | 12.2% | -1.3%
C=CCN1C(=O)C/C(=C2/CCC(=O)N2CC=C)C1=O | -11.1% | -27.4% | -16% | 3.6% | 1.8% | -9.8%
CCC1CC/C(=N\Nc2ccc([N+](=O)[O-])cc2[N+](=O)[O-])c2ccc3c(C)ccc(C)c3c21 (stereo unspecified) | -1% | 7.25% | -8.7% | -14.2% | -2.5% | 6.8%
CC(=O)N(CCc1ccccc1)C(C)(C#N)c1ccccc1 (stereo unspecified) | -0.2% | 4% | -30.9% | -22.4% | -12.2% | -29.4%
COc1ccc(C=Nc2cc([N+](=O)[O-])ccc2O)cc1 | 8.5% | -2.75% | 3.75% | -9.45% | 25.5% | 3%
O=C(CC1=NC2NN(c3ccccc3)C(=O)C2=C1CC(=O)C(c1ccccc1)c1ccccc1)C(c1ccccc1)c1ccccc1 (stereo unspecified) | 51.9% | 17.9% | 27.8% | 32% | 10.8% | 48.5%

Compound | growth inhibition [1] | growth inhibition [2] | growth inhibition [3] | growth inhibition [4] | growth inhibition [5] | growth inhibition [6]
CC(=O)NCCc1nc(-c2nc(C(=O)NCCC(C)C)cs2)cs1 | 14.1% | 16.6% | -2% | -23.4% | 6.8% | 5.9%
O=C(NNc1ccccc1OCc1ccccc1)C(F)(F)F | -0.25% | -20.3% | 0.35% | 39.8% | 27% | 11.2%
O=NC1C2CCC(C2)C1N=O.[Co].[c-]1[c-][c-][cH-][c-]1 (stereo unspecified) | 9.4% | 6.45% | 4.7% | 20.4% | 13.6% | 27.9%
CN(C)CNc1ncnc2onc(-c3ccccc3)c12 | 10.1% | 14.5% | 13.7% | 11.6% | -5.5% | -4.15%
O=C(OCC1OC(n2ccc(=O)[nH]c2=O)C(F)C1OC(=O)c1ccccc1)c1ccccc1 (stereo unspecified) | 24.1% | 4.3% | 8.6% | 17.7% | 7.15% | 2.3%
CCOP(=O)(OCC)OC1CC(n2cnc3c(N(CC)CC)ncnc32)OC1CO[Si](C)(C)C(C)(C)C (stereo unspecified) | 19.1% | 8.65% | 54% | 38.8% | 47.9% | -16.1%
CCc1cc2c(cc1/C(C)=N/N=C(\C)c1cc3c(cc1CC)C(C)(C)CCC3(C)C)C(C)(C)CCC2(C)C | -27.1% | -1.8% | -9.3% | -30.6% | 9.95% | -15.5%
O=Cc1cccs1 | 23% | -2% | 7.85% | -14.6% | 8.3% | 33.9%
CC(=O)NNc1nc(C)c(C(=O)NNC(=O)C(=O)Nc2cccc(C(C)=O)c2)s1 | 7.3% | 0.5% | -23.1% | 36.5% | 0.85% | -12.3%
O=C1C(Cl)=C(SCc2ccccc2)C(=O)c2ccccc21 | 17.8% | 72.7% (active) | 48.2% | -11.3% | 61.9% | 42.9%
c1ccc(CC(c2cccc3ccccc23)N2CCOCC2)cc1 (stereo unspecified) | 22.2% | 23.9% | 39.7% | -7.55% | 30% | 23.2%
COc1ccc(OC)c(C#N)c1C#N (tested in a mixture with another compound) | -25.1% | 5.9% | -0.15% | -41.5% | -3.35% | -6.75%
CCCOC(=O)/C=C/c1ccc(OC)cc1 | -10.7% | -18.9% | -16.1% | -12.2% | -14.4% | -27.4%
Sc1ccccc1N=Cc1ccc(C=Nc2ccccc2S)cc1 | -15.8% | -8.05% | 7.1% | 18.8% | 4.45% | -3.75%
N=c1ncn(Cc2ccccc2)c2nc[nH]c12 | -2.4% | 2% | 1.3% | -3.6% | 10% | -4%
Cn1c(=S)[nH]c2sc3c(c2c1=O)CCCCC3 | 12.2% | -0.6% | 8.25% | 6.65% | -4.05% | 8.4%
COc1cc(OC)c(NC(=O)NC(C)(C)C)cc1Cl | -3.35% | 9.4% | 17.1% | -2.5% | 18.6% | 23.4%
ON=C1CCN(c2ccccc2)CC1 | 10.3% | -30.5% | -10.4% | -44.1% | 1.6% | -18.4%
CC1=NN(c2ccc([N+](=O)[O-])cc2)C(=O)C1 | 25.6% | 0.25% | 22.6% | 6.1% | 25.6% | 36.9%
c1ccc(CNc2ncccn2)nc1 | 21.8% | 7.45% | 40.7% | 7.35% | -10% | 11.4%
